These results are taken from PubChem BioAssay (NCATS).

Common to all, as to assay: qHTS profiling for inhibitors of Plasmodium falciparum proliferation (AID 504749); also: nearly all actives have a fitted effect of over 60% in size
Conditions in all cases: P. falciparum in erythrocytes, SYBR Green DNA, 72 h; series mostly up to 28.7 µM
(qHTS replaces the single test concentration by a dilution series.)

The test system of one test is CP191. An outline of the steps: (§1)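 Three-day growth assay of blood-stage parasites in erythrocytes (0.3% parasitemia, 2.5% hematocrit) at 37 C, 5% CO2, quantified by SYBR Green DNA staining after overnight detergent lysis.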
Another test has as its system CP192. In a few lines:
as §1

In another test the test system is CP201. An outline of the steps: as §1
Another test deals with CP215. An outline of the steps:
as §1

In the next test the test system is CP217. An outline of the steps:
as §1

In the next test the test system is CP247. An outline of the steps: as §1
The subject of a further test is CP250. In a few lines: as §1
For a further test, the system named is CP260. An outline of the steps:
as §1

In the next test the test system is CP262. An outline of the steps:
as §1

Another test has as its system C2A. An outline of the steps: as §1
The next test has as its system CP185. An outline of the steps:
as §1

A further test concerns CP203. An outline of the steps:
as §1

The subject of the next test is CP211. An outline of the steps:
as §1

In the next test the test system is CP237. An outline of the steps:
as §1

In a further test the test system is ATS189. In a few lines: as §1
The test system of another test is ATS95. An outline of the steps:
as §1

The test system of another test is CP238. In a few lines:
as §1

The next test has as its system CP252. In a few lines: as §1
The next test concerns CP256. An outline of the steps: as §1
The test system of a further test is CP194. An outline of the steps: as §1

Molecules are shown by their SMILES. Results filed as inconclusive are left out. Activity calls are given as the source filed them. Calls follow the shape of the dose curve; as a rule, active = well fitted inhibition curve with a large enough effect; inconclusive = small, poorly fitted or top-dose-only effect; inactive = flat fitted curve, though single readings scatter.
Potency is read from the fitted curve at half-maximal effect.

Turning to `CN(C)CCOC(c1ccccc1)c1ccccc1`, the Potency entry with CP191, in the test with CP192, in the test on CP201, in the test on CP215, with CP217 and with CP247 was “inactive” in each case. In addition, the Potency result in the test on CP250 and in the test with CP262 was “inactive” in each case. In the test with CP260, the Potency is 5.62 µM (active).
Regarding `Clc1ccc2c(c1)C(N1CCNCC1)=Nc1ccccc1O2`, the Potency result in the test with C2A, with CP185, in the test on CP192, in the test on CP201, in the test with CP203 and with CP211 was “inactive” each time. The Potency entry in the test on CP250 and in the test with CP262 was “inactive” in each case. For the same compound, the Potency in the test with CP237 was 7.08 µM (active).
Take `CCCCc1oc2ccccc2c1C(=O)c1cc(I)c(OCCN(CC)CC)c(I)c1`: the Potency is 5.62 µM (active) in the test with ATS189; 5.01 µM (active) in the test with ATS95; 10 µM (active) in the test on C2A; 8.91 µM (active) in the test on CP185; 8.91 µM (active) with CP191; 15.1 µM (active) with CP203. The Potency in the test on CP215 was 15.1 µM (active); with CP217 it was 5.62 µM (active); in the test with CP237 it was 7.08 µM (active); with CP238 it was 7.94 µM (active); in the test with CP247 it was 8.91 µM (active); in the test with CP250 it was 7.94 µM (active). The Potency with CP252 is 11.2 µM (active); with CP256 it was 12.6 µM (active); with CP260 it was 3.98 µM (active).
For the compound `O=C(c1ccc(F)cc1)C1CCN(CCn2c(=O)[nH]c3ccccc3c2=O)CC1`, the Potency result in the test with ATS189, with ATS95, with C2A, with CP185, with CP192 and in the test with CP194 was “inactive” in each case. Besides, the Potency result in the test with CP201, in the test with CP203, in the test on CP211, in the test with CP217, in the test with CP237 and in the test with CP238 was “inactive” each time. The Potency result in the test with CP252, in the test with CP256, in the test on CP260 and in the test on CP262 was “inactive” in each case.
For `Nc1nc2c(ncn2COC(CO)CO)c(=O)[nH]1`, the Potency result in the test with ATS189, in the test on ATS95, with C2A, in the test with CP185, in the test on CP191 and with CP192 was “inactive” in each case. Also, the Potency entry with CP194, in the test with CP201, in the test with CP203, in the test with CP211, with CP217 and with CP237 was “inactive” each time. The Potency entry with CP238, with CP247, in the test on CP250, in the test with CP252, with CP256 and in the test on CP260 was “inactive” throughout. Moreover, the Potency result in the test on CP262 was “inactive”.
Regarding `CC#C[C@]1(O)CC[C@H]2[C@@H]3CCC4=CC(=O)CCC4=C3[C@@H](c3ccc(N(C)C)cc3)C[C@@]21C`, the Potency was 11.2 µM (active) in the test on CP191; 16.9 µM (active) with CP194; 15.1 µM (active) with CP201; 19 µM (active) in the test with CP203; 13.5 µM (active) with CP211; 12 µM (active) in the test on CP215. The Potency is 11.2 µM (active) in the test on CP217, 11.2 µM (active) in the test with CP237 and 8.91 µM (active) in the test with CP247.
For the compound `NCCc1cnc[nH]1`, the Potency entry in the test on ATS189, in the test on C2A, in the test with CP185, in the test with CP191, in the test on CP192 and in the test on CP194 was “inactive” throughout. Besides, the Potency result with CP201, in the test with CP203, with CP211, in the test on CP215, with CP217 and in the test on CP237 was “inactive” in each case. Besides, the Potency entry in the test on CP238, in the test on CP247, in the test on CP250, in the test with CP252, in the test on CP256 and in the test on CP260 was “inactive” throughout. Also, the Potency result with CP262 is “inactive”.
Consider `CC12CC3CC(C)(C1)CC(N)(C3)C2`, for which the Potency result in the test on ATS189, with C2A, in the test on CP185, in the test with CP191, in the test with CP192 and with CP194 was “inactive” throughout. The Potency entry with CP201, with CP203, in the test with CP211, in the test with CP215, in the test with CP217 and in the test with CP238 was “inactive” throughout. Further, the Potency entry in the test on CP247, in the test on CP250, in the test on CP252, in the test on CP256 and in the test on CP262 was “inactive” each time.
For `CC(COc1ccccc1)N(CCCl)Cc1ccccc1` (stereo not drawn), the Potency entry with C2A, with CP185, in the test with CP191, in the test with CP192, in the test with CP201 and in the test with CP211 was “inactive” each time. Moreover, the Potency result with CP247, with CP250, with CP252, in the test with CP256 and in the test on CP262 was “inactive” in each case. The Potency in the test on CP237 is 11.2 µM (active).
Consider `COc1ccc2[nH]cc(CCNC(C)=O)c2c1`, for which the Potency result with ATS189, in the test on ATS95, in the test with C2A, with CP185, with CP191 and in the test with CP192 was “inactive” throughout. The Potency result in the test with CP194, with CP201, in the test on CP203, with CP211, in the test with CP217 and in the test with CP237 was “inactive” each time. In addition, the Potency result in the test on CP238, with CP247, with CP250, in the test on CP252, in the test on CP256 and in the test on CP260 was “inactive” each time. Moreover, the Potency result in the test on CP262 is “inactive”.
As for `CC1(CN2CCC(n3c(=O)[nH]c4ccccc43)CC2)OCc2ccccc2-n2cccc21` (stereo not drawn), the Potency entry in the test with CP192 and in the test on CP262 was “inactive” each time.
As to `CC(C)NCC(O)COc1ccc(CCOCC2CC2)cc1` (stereo not drawn), the Potency entry in the test with ATS95, with C2A, in the test on CP185, in the test with CP192, with CP194 and in the test on CP201 was “inactive” in each case. Further, the Potency result in the test with CP203, in the test on CP211, in the test with CP215, in the test with CP217, in the test on CP237 and with CP238 was “inactive” in each case. For the same compound, the Potency result in the test with CP247, in the test with CP250, in the test on CP252, in the test on CP256 and in the test with CP262 was “inactive” in each case.
As to `O=c1[nH]cc(F)c(=O)[nH]1`, the Potency entry in the test on ATS189, in the test with CP215 and in the test with CP262 was “inactive” in each case. Also, the Potency in the test with CP247 was 8.91 µM (active).
For `O=C1c2c(O)ccc(O)c2C(=O)c2c(NCCNCCO)ccc(NCCNCCO)c21`, the Potency is 2.82 µM (active) in the test with ATS189; 2.24 µM (active) with ATS95; 3.16 µM (active) in the test on C2A; 3.16 µM (active) in the test on CP185; 3.55 µM (active) in the test on CP191; 6.42 µM (active) in the test on CP194. Besides, the Potency in the test on CP201 is 6.42 µM (active); in the test on CP211 it was 6.42 µM (active); in the test on CP215, 6.42 µM (active); with CP217, 3.55 µM (active); in the test on CP237 it was 1.26 µM (active); in the test on CP238, 3.16 µM (active). For the same compound, the Potency was 3.16 µM (active) in the test on CP247, 3.16 µM (active) in the test on CP250, 3.16 µM (active) with CP252 and 1 µM (active) in the test with CP260.
